According to PubChem BioAssay (NCI):
About 79,000 compounds went through this panel and 15% of them were active in at least one assay; those are over-represented in the sample as a whole. Rule as the data show it: active = growth inhibition above about 70%; inactive = the rest.

What was measured:
[1] = NCI Yeast Anticancer Drug Screen. Data for the rad50 strain (AID 155);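 also: 0% = growth of vehicle-only cultures of the same strain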; settings: S. cerevisiae rad50 strain growth inhibition, stronger effect = higher value; at 50.0 µM unless noted
Summary of the method: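 Inhibition values express reduced yeast growth in compound-treated cultures relative to vehicle-treated controls.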

[2] = NCI Yeast Anticancer Drug Screen. Data for the mec2-1 strain (AID 157); settings: S. cerevisiae mec2-1 strain, stronger effect = higher value; at 50.0 µM unless noted
Summary of the method: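 Cells of the genetically defined mec2-1 yeast strain are incubated with test compound. Inhibition of growth is calculated against vehicle-treated controls.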

[3] = NCI Yeast Anticancer Drug Screen. Data for the sgs1 mgt1 strain (AID 161);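 also: 0% = growth of cultures given vehicle only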; settings: S. cerevisiae sgs1 mgt1 strain, stronger effect = higher value; at 50.0 µM unless noted
Summary of the method: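 Genetically altered yeast, compound exposure, growth inhibition relative to vehicle.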

[4] = NCI Yeast Anticancer Drug Screen. Data for the cln2 rad14 strain (AID 165);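 also: 0% = growth equal to vehicle treated cultures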; settings: S. cerevisiae cln2 rad14 strain, stronger effect = higher value; at 50.0 µM unless noted
Summary of the method: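 The screen exposed genetically defined yeast (cln2 rad14) to test compounds and scored growth inhibition relative to vehicle-treated controls.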

[5] = NCI Yeast Anticancer Drug Screen. Data for the bub3 strain (AID 167); settings: S. cerevisiae bub3 mutant strain, stronger effect = higher value; at 50.0 µM unless noted
Summary of the method: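 Steps: expose the mutant yeast strain to compound; grow alongside vehicle-treated cultures; measure growth; express inhibition against the vehicle cultures.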

[6] = NCI Yeast Anticancer Drug Screen. Data for the mlh1 rad18 strain (AID 175); settings: S. cerevisiae mlh1 rad18 strain growth inhibition, stronger effect = higher value; at 50.0 µM unless noted
Summary of the method: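 Compound-treated yeast growth, normalised to vehicle controls. Strain bears defined DNA repair mutations.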

Measured: growth inhibition

COC1=C2CC(C)CC(OC)C(O)C(C)/C=C(\C)C(OC(N)=O)C(OC)/C=C\C=C(/C)C(=O)NC(=C(/C=N/N(C)C)C1=O)C2=O (stereo not drawn)
inactive: [1] -11.3% | [2] -63.5% | [3] -35% | [4] 3.5% | [5] -16.9% | [6] -25.8%

CCCCCCCCCCCCCCCCCc1c(Cl)c(Cl)c(Cl)c(Cl)c1Cl
inactive: [1] 47% | [2] -4% | [3] 26.4% | [4] -45.1% | [5] -2.75% | [6] -6.6%

COC(=O)c1cc(NC(=O)Nc2cccc(C(C)=O)c2)cc(C(=O)OC)c1
inactive: [1] -9.75% | [2] 31.2% | [3] 25.6% | [4] -10.2% | [5] 37.6% | [6] 36.4%

O=C(O)NC(=O)c1cc([N+](=O)[O-])ccc1COC1CCCCO1 (stereo not drawn)
inactive: [1] 5.95% | [2] -0.85% | [3] 2.55% | [4] -11.7% | [5] 14.9% | [6] 0.75%

COC(=O)c1ccc(SCCC(=O)CN2C(=O)c3ccccc3C2=O)cc1
inactive: [1] 18.9% | [2] 8.5% | [3] 17.1% | [4] 23.1% | [5] 4.1% | [6] 27.8%

C/C(=N/NC(N)=S)c1c(C)[nH]c2ccccc12
inactive: [1] 3.1% | [2] 10.2% | [3] -7.7% | [4] -78.8% | [5] -45% | [6] 0.95%

COC(=O)[C@@H]1Cc2cc(O)c(O)cc2C2(CCN(C)CC2)O1
inactive: [1] -21.5% | [2] -22.8% | [3] -17.6% | [4] -12.2% | [5] -10.7% | [6] -29.1%

CC(=O)OCC1C2C=CC(C2)C1COC(C)=O (stereo not drawn)
inactive: [1] 2.2% | [2] -4.8% | [3] -5.1% | [4] -47.1% | [5] -2.9% | [6] 2.1%
